Bioassay records: PubChem, The Scripps Research Institute Molecular Screening Center
TTR transcr act: activators of transthyretin transcription; actives 1.3% (n = 92,000); AID 1117267; activation, % at 16.7 µM; SH-SY5Y TTR promoter Gaussia luciferase, luminescence; 100% = recombinant luciferase protein wells;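 active means activation above the mean of all tested compounds plus 3 SD, cut at about 9.5% in these data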;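 further: cells exposed to compounds for one day before reading; 0% = median of all test compound wells on the plate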
HuH7 TTR inh: decreases TTR transcription in HuH7 cells in activator counter-screen; actives 4% (n = 1,100); inhibition, % at 16.7 µM; HuH7 TTR promoter-Gaussia luciferase reporter, luminescence; shares compounds with TTR transcr act;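 active means average inhibition above the solvent-only control wells' mean plus 3 SD, cut at about 15% in these data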;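 further: 0% = cells with DMSO only and 100% = cells with inhibitor control FD; inhibitors lower well luminescence so higher value means more inhibition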
TTR act confirm: human TTR transcription activation, confirmation; shares compounds with TTR transcr act; SHSY5Y TTR promoter Gaussia luciferase, luminescence; 100% = purified Lucia enzyme wells, no cells; activation, % at 16.7 µM; 1,100 tested, under 10 active;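 active means mean activation above a set limit taken from the earlier primary screen, cut at about 11% in these data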;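 further: 0% = DMSO-treated cells and 100% = recombinant Lucia luciferase without cells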
Starred values were filed as active, the others as inactive. Shown is part of a subset that was picked to be rich in hits.

SMILES | TTR transcr act | others
Cc1nc(SCC(=O)NC2CCCC2)c2oc3ccccc3c2n1 | 1
Cc1ccc(OC(=O)N(C)C[C@@H]2OCc3cn(nn3)CCCC(=O)N([C@H](C)CO)C[C@H]2C)cc1 | 2
Cc1ccncc1CNC(=O)c1ccccc1 | 0
COc1nc(OC)nc(N2CCC(NC(=O)C(Cc3cccc(OC)c3OC)NC(C)=O)CC2)n1 (configuration not stated) | 0
CCOC(=O)c1c(NC(=O)COC(=O)c2cccc([N+](=O)[O-])c2)sc(C(=O)N(C)C)c1C | 2
CC(=O)Nc1cccc(-c2csc(N)n2)c1 | 9.7* | HuH7 TTR inh=-13;TTR act confirm=0
Cc1c(CC(C)C)nc(N)c(C#N)c1-c1ccccc1 | 0
CSCC[C@H](CO)NC(=O)[C@H]1O[C@@H](n2cnc3c(N)ncnc32)[C@H](O)[C@@H]1O | 0
COc1cc(Br)c(C(C)NC(=O)c2cccc(Br)c2)cc1OC (configuration not stated) | -1
C/C(=N\NC(=O)C(O)(c1ccccc1)c1ccccc1)c1ccc(NC(=O)CCCC(=O)O)cc1 | 1
COc1ccc2cc(C(=O)NC3CCCCC3)c(=O)oc2c1 | 11* | HuH7 TTR inh=-5;TTR act confirm=0
O=CNc1c(Br)cc2c(c1Br)Cc1cc(Br)ccc1-2 | 2
O=C(CSc1nnc(NC(=O)c2ccco2)s1)NCc1ccc2c(c1)OCO2 | 21* | HuH7 TTR inh=-7;TTR act confirm=1
CCOC(=O)C(NC(=O)NCc1cccc(C(F)(F)F)c1)(OCC)C(F)(F)F (configuration not stated) | 0
CC(C)c1ccc(NC2CCCN(C(=O)c3cccs3)C2)cc1 (configuration not stated) | 11* | HuH7 TTR inh=-5;TTR act confirm=-1
c1ccc2cc(Cn3ccc4ccc(-c5ccc6ccn(Cc7ccc8ccccc8c7)c6c5)cc43)ccc2c1 | 1
CCn1nnnc1-c1ccc(OC)c(S(=O)(=O)Nc2ccccc2OC)c1 | -2
COc1cccc(C(=O)N2CCC[C@H]2C(=O)N2CCC[C@H]2C(=O)NCc2ccncc2)c1 | 2
O=C(CN1C(=O)NC2(CCCC2)C1=O)Nc1ccccc1N1CCCC1 | -1
CCc1cc(=O)oc2cc(OCC(=O)NCCCn3ccnc3)c(Cl)cc12 | -1
Cn1c(=O)c2c(nc(NCc3ccc4c(c3)OCO4)n2Cc2ccc(F)cc2)n(C)c1=O | -3
Cc1ccc(S(=O)(=O)N2[C@@H](c3ccccc3F)C(C(=O)O)=CC[C@H]2c2cccs2)cc1 | 13* | HuH7 TTR inh=-1;TTR act confirm=2
COc1ccc(CNC(=O)CNC(=O)c2ccc(C(C)(C)C)cc2)cc1OC | 13* | HuH7 TTR inh=-18;TTR act confirm=0
COc1ccc(S(=O)(=O)N2CCOC2CNC(=O)C(=O)NCc2ccccc2OC)cc1 (configuration not stated) | -1
CN(C(=O)c1cccc(NC(=O)Cc2cccc(NC(=O)C3CCN(C(=O)c4ccccc4)CC3)c2)c1)C1CCCC1 | -1
SMILES | TTR transcr act | others
Cc1nonc1OC(C)CNCCNc1ccc([N+](=O)[O-])cc1 (configuration not stated) | 11* | HuH7 TTR inh=-20;TTR act confirm=1
COc1ccc(CNC(=O)CN(Cc2ccc(Cl)cc2)S(=O)(=O)c2ccccc2)cc1 | 1
c1ccc(COc2ccccc2CNc2nn[nH]n2)cc1 | 1
Cc1cc(C)n(CC2CC(=O)N(c3ccc(C)c(Cl)c3)C2=O)n1 (configuration not stated) | 1
Cc1[nH]c2ccccc2c1C(=O)CN1CCCC1 | 0
COc1ccc(N(C(=O)c2ccco2)C(C(=O)NC2CCCC2)c2ccc(N(C)C)cc2)cc1OC (configuration not stated) | 17* | HuH7 TTR inh=-22;TTR act confirm=1
COc1ccc(C(=O)c2[nH]c(N)c(C(=O)NCCc3c[nH]c4ccccc34)c2-c2ccc(OC)c(OC)c2)cc1 | -3
Cc1cc(C)c2c(=O)[nH]c(SCc3ccccc3C)nc2n1 | -1
Cc1cc(C)n(C(=O)Cn2nc(C)c(Cl)c2C)n1 | 1
COc1cc(C(=O)Nc2cccc(-n3cnnn3)c2)cc(OC)c1OC | -1
O=C(CCCC1=NS(=O)(=O)c2ccccc2N1)N1CCN(c2ccc([N+](=O)[O-])cc2)CC1 | 9.7* | HuH7 TTR inh=-13;TTR act confirm=-1
COc1ccc(OC)c(S(=O)(=O)NCC(=O)NC2CCCCCC2)c1 | -1
O=C1CC(c2ccccc2)CC(=O)N1c1ccccc1 | 1
C[C@H]1[C@H](NC(=O)c2ccc(Cl)c(Cl)c2)CC[C@@]23CCCN2C(=O)CCC[C@@H]13 | 0
Cc1ccccc1CN1CCCCC(NC(=O)c2ccccc2C)C1=O (configuration not stated) | -1
CCOc1ccc(N2C(=O)CC(Sc3nc(C)cc(C)c3C#N)C2=O)cc1 (configuration not stated) | 0
